Here are results for 10 compounds from ChEMBL document CHEMBL3988442, “University of Dundee, Small-Polar-MMV Screening Library” (2021).

For some assays here: Potency and affinity values are given separately.

Design in all cases: scale not given: direction of the effect not stated beside the values
Assay [1] has as its target Protein translocase subunit SecA (Escherichia coli (strain K12)) (UniProt P10408). The assay is described as follows: Assay to Identify E. coli SecA ATPase Inhibitors. The format is functional. The note with it: 30 µM.
Assay [2] has as its target T1, Ubiquitin-activating enzyme e1, putative (Leishmania donovani (strain BPK282A1)) (UniProt E9BSI1).
T1 sequence (whole entry): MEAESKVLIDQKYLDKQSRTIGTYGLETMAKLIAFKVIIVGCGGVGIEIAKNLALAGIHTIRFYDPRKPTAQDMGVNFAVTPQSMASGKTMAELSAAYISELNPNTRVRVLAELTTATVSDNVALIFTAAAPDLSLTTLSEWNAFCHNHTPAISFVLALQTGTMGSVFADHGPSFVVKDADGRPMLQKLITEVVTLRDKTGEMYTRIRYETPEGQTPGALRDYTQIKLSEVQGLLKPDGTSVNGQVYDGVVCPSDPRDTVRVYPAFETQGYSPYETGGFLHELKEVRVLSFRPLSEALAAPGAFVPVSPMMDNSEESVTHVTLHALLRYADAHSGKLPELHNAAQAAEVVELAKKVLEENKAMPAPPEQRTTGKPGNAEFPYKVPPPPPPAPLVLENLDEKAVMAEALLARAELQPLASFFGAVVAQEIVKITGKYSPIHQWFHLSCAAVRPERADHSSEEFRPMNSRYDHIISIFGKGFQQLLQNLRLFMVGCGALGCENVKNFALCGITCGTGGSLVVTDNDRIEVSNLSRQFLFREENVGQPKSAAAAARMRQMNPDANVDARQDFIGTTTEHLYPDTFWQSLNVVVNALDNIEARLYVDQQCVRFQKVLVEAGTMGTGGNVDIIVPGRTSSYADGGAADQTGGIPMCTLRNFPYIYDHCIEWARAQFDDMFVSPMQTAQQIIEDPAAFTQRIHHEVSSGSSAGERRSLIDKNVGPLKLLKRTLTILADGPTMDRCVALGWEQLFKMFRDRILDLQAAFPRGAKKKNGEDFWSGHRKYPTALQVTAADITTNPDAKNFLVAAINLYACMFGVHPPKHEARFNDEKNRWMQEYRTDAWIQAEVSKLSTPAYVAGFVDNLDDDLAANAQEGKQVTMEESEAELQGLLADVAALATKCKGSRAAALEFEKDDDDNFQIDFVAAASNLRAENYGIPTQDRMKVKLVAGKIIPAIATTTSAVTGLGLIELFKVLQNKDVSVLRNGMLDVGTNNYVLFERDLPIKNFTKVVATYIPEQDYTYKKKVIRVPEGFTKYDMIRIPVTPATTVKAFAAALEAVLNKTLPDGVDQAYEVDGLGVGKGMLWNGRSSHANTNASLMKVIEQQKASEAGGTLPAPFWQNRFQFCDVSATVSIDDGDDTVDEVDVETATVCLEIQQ
Description: Leishmania donovani Ubiquitin Activating Enzyme (LdE1). The format is functional. The following applies: 30 µM.

The target in assay [3] is AMP-activated protein kinase, AMPK (Homo sapiens) (UniProt P54646+O43741+P54619+Q9UGJ0+Q9Y478+Q13131+Q9UGI9). The assay is described as follows: AMP-dependent Kinase enzyme assay. An in vitro enzyme assay that detects ADP turnover that is directly proportional to AMPK activity. This uses naive AMPK that is activated during the assay with MK-8722. The format is functional. The note with it: 30 µM.

In assay [4] the target is Sialic acid-binding Ig-like lectin 9 (Homo sapiens) (UniProt Q9Y336). The assay is described as follows: Hs-Siglec9 ALPHAscreen SOP 20170721. The following applies: 10 µM.
Chain of Sialic acid-binding Ig-like lectin 9 (Homo sapiens) (Q9Y336 whole entry): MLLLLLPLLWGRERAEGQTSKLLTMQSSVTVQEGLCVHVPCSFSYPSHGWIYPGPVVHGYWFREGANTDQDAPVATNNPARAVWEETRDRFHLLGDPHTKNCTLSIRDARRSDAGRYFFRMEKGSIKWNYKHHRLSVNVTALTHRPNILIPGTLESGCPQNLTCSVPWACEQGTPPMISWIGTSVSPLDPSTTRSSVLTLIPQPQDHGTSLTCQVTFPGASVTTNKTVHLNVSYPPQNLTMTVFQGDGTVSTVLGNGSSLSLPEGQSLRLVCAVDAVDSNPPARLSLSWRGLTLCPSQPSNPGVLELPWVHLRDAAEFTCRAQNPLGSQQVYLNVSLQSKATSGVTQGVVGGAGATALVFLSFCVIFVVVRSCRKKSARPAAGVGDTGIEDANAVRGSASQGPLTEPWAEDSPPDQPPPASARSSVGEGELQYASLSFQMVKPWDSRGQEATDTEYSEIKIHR
The next assay relates to Trypanosoma cruzi. The assay is described as follows: Trypanosoma cruzi phosphomannomutase and mannose-1-phosphate guanylyltransferase assay. It is filed as functional. The note with it: 10 µM.
Assay [5] deals with T2, Arginase-2, mitochondrial (Homo sapiens) (UniProt P78540).
T2 sequence (whole entry): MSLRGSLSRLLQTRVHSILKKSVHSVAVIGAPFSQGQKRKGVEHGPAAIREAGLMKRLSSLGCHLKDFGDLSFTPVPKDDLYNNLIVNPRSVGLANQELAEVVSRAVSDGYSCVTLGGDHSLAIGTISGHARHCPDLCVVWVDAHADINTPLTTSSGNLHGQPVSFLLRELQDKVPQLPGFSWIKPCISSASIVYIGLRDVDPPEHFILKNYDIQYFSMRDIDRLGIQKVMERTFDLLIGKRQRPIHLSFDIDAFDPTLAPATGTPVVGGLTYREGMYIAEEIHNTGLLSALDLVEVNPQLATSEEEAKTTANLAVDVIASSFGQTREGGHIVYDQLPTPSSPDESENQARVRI
The assay is described as follows: in vitro enzyme assay to detect the production of urea directly proportional to the activity of Arginase II. Note: in the data most compounds retested in dose-response had high values. The format is functional. The note with it: 33.3 µM.

Assay [6] concerns the target T3, Proteasome subunit beta (Trypanosoma cruzi) (UniProt O96673).
T3 sequence (whole entry): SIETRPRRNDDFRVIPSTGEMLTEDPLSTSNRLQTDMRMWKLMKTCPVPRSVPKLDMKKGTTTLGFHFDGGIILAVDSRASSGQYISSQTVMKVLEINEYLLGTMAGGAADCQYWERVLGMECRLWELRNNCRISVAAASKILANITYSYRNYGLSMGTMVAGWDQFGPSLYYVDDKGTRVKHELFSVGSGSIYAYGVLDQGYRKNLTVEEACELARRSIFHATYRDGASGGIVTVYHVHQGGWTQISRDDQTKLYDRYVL
The assay is described as follows: Trypanosoma cruzi proteasome chymotrypsin-like activity (TcProtChymo) assay. Note: in the data most compounds retested in dose-response had high values. The format is functional. The following applies: 9.37 µM.

For the next assay, the species on record is Homo sapiens. Description: To identify inhibition of the IFN signalling (Jak-Stat) pathway via expression of an eGFP reporter gene under the control of an IFN-stimulated response element (ISRE) containing MxA promoter. It is filed as functional. The following applies: 30 µM.
For assay [7], the target named is T4, Tyrosyl-tRNA synthetase, putative (Trypanosoma cruzi (strain CL Brener)) (UniProt Q4DSP6).
T4 sequence (whole entry): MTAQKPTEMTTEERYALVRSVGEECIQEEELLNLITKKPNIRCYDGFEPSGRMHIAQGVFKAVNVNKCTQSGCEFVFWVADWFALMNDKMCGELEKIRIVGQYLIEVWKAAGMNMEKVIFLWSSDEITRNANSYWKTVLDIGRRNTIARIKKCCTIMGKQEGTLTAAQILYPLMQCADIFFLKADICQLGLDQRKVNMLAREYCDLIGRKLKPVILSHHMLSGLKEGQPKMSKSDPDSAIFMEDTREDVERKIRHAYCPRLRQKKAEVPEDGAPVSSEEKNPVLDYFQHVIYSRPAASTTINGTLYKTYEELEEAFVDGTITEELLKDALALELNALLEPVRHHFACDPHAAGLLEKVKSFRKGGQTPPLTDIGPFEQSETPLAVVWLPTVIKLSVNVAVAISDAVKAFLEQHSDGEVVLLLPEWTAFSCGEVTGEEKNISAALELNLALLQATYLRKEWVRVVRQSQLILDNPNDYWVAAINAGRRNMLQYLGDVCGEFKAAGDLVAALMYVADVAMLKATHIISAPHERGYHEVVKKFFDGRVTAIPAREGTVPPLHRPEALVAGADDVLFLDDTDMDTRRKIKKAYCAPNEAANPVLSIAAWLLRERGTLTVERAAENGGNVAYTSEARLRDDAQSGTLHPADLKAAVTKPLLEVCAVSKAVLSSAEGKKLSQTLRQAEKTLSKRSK
The assay is described as follows: Trypanosoma cruzi tyrosyl tRNA synthetase (TcYRS) _High Tyrosine SOP. Note: in the data most compounds retested in dose-response had high values. The format is functional. The note with it: 30 µM.

In assay [8] the target is T4, Tyrosyl-tRNA synthetase, putative (Trypanosoma cruzi (strain CL Brener)). The assay is described as follows: Trypanosoma cruzi tyrosyl tRNA synthetase (TcYRS) SOP. The format is functional. The following applies: 30 µM.
In assay [9] the target is Chromo domain-containing protein 1 (Saccharomyces cerevisiae (strain ATCC 204508 / S288c) (Baker's yeast)) (UniProt P32657). Description: ScCHD-1 Enzyme Inhibition Assay. Note: in the data most compounds retested in dose-response had high values. It is filed as functional. The note with it: 30 µM.
Chain of Chromo domain-containing protein 1 (Saccharomyces cerevisiae (strain ATCC 204508 / S288c) (Baker's yeast)) (P32657 whole entry, the tested form may be a part): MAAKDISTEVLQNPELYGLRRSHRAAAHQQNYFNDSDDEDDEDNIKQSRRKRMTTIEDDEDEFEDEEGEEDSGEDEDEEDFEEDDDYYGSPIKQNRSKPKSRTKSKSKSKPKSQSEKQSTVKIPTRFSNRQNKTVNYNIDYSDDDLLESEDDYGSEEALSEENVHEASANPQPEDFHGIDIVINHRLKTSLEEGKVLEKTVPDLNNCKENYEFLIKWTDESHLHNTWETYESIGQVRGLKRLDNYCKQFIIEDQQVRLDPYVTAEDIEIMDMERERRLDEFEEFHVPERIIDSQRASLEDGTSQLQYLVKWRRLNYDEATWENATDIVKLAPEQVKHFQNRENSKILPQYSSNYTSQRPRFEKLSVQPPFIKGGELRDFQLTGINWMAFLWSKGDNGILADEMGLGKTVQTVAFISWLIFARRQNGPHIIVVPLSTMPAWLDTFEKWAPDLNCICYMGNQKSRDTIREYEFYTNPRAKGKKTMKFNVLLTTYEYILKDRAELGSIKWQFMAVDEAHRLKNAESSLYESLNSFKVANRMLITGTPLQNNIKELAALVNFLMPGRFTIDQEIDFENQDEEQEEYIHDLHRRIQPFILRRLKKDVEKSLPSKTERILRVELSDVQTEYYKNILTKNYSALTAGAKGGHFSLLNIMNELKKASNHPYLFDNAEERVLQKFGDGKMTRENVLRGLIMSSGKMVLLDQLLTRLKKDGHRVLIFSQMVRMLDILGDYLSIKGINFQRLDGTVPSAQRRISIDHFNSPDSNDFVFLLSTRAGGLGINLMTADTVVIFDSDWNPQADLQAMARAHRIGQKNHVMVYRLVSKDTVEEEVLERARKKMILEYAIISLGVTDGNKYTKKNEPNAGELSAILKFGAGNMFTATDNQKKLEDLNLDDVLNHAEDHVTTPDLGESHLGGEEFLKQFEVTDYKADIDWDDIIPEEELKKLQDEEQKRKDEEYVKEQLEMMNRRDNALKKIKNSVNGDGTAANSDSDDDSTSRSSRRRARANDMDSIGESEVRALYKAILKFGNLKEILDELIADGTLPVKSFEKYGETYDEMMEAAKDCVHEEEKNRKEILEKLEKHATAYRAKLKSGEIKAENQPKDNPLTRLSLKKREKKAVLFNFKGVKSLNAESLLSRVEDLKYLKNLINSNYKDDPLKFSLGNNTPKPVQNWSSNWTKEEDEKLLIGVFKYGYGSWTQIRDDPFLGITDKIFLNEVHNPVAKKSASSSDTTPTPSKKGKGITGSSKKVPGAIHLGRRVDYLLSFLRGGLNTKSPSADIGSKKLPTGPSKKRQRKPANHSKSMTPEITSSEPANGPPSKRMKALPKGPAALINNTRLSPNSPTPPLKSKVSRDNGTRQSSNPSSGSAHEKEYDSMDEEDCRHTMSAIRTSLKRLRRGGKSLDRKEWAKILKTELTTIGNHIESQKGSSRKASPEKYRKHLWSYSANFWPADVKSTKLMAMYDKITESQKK

Chain of Protein translocase subunit SecA (Escherichia coli (strain K12)) (P10408 whole entry): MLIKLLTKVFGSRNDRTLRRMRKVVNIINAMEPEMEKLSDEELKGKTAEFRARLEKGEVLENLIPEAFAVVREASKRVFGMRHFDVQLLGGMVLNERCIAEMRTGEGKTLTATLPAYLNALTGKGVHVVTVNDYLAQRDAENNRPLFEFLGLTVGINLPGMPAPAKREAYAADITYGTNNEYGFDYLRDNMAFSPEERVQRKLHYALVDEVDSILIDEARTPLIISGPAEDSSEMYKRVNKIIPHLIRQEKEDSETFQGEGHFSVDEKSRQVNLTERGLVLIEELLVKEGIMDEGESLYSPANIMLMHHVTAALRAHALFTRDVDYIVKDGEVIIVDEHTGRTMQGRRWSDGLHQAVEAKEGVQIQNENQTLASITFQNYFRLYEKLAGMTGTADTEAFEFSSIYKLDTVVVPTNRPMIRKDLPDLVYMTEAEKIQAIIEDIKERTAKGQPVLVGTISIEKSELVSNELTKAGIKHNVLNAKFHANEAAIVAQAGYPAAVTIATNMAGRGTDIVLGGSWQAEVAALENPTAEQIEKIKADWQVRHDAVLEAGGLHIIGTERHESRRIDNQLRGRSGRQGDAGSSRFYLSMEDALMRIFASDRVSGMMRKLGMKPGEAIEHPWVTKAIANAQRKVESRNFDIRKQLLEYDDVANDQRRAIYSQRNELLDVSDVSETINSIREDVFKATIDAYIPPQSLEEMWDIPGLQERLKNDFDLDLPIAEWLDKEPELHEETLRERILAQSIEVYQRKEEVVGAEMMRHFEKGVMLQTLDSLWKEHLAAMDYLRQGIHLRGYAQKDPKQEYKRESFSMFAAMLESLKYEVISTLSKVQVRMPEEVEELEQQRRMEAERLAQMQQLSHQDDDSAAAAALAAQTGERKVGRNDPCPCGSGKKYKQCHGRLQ

On to `CCC1=N[C@@]2(CC[C@@H]3CN(CC(=O)N(C)C)C[C@@H]32)C(=O)N1CC1CC1`, for which the Percent Effect in [1] is -0.889%; in assay [2], 6.67%; in assay [3], 3.24%; in [4] it was -0.307%; with Trypanosoma cruzi, -6.88%; in [5], -12.2%. Besides, the Percent Effect is 17.2% in assay [6]; 4.45% in the assay listed under Homo sapiens; 0% in assay [7]; 10.3% in [8]; -7.25% in assay [9].

Take `COc1ccc(C2CCCN2S(=O)(=O)N(C)CC(C)C)cc1` (stereo not given): the Percent Effect is -1.74% in assay [1]; -6.94% in [2]; 6.36% in [3]; -0.345% in assay [4]; -2.62% in the assay with Trypanosoma cruzi; -3.97% in [5]. Besides, the Percent Effect was 5.61% in assay [6]; -1.6% in the assay listed under Homo sapiens; -5.26% in assay [7]; -10.3% in assay [8]; -2.11% in [9].

Take `CN(C)C(=O)CN1CCC2(CCCN(Cc3cccn3C)C2)C1=O` (stereo not given): the Percent Effect in assay [1] was -6.92%; in assay [2], 10.7%; in [3], 0.926%; in [4], -7.4%; in the assay with Trypanosoma cruzi, -5.12%; in assay [5], -3.96%. Moreover, the Percent Effect in assay [6] was 18.2%; in the assay filed under Homo sapiens, 10.5%; in assay [7], 1.06%; in [8] it was 1.28%; in [9], -7.43%.

Regarding `O=C(c1c[nH]c(=O)c(Cl)c1)N1C[C@@H]2CC[C@H](C1)N(Cc1ccccc1)C2`, the Percent Effect in assay [1] was -3.94%; in assay [2], 5.48%; in [3] it was 12.1%; in [4], 13.9%; in the assay on Trypanosoma cruzi it was 2.58%; in assay [5] it was -8.78%. In addition, the Percent Effect in [6] is 15.2%; in the assay filed under Homo sapiens, 9.64%; in assay [7] it was 2.08%; in assay [8], 11.1%; in assay [9], -3.03%.

`O=C(NCC1CC1)[C@H]1C[C@@H]2CN(S(=O)(=O)Cc3ccccc3)C[C@H]1O2`: the Percent Effect in [1] is -3.04%; in [2], 10.7%; in assay [3] it was 12.2%; in assay [4], -8.26%; in the assay with Trypanosoma cruzi, -6.5%; in [5] it was 2.56%. The Percent Effect in [6] was 9.25%; in the assay listed under Homo sapiens, 12.3%; in assay [7] it was 0%; in assay [8], 1.28%; in assay [9], -3.45%.

Consider `Cc1ccc(N2CC[C@H](OCC3CC3)[C@@H]2Cc2cnn(C)c2)nn1`, for which the Percent Effect in assay [1] is -4.88%; in assay [2] it was 5.41%; in assay [3], -7.52%; in assay [4], -0.711%; in the assay with Trypanosoma cruzi, -0.195%; in [5], 0.833%. Further, the Percent Effect in [6] stood at 15.1%; in the assay listed under Homo sapiens, 8.56%; in assay [7], 7.92%; in assay [8], 8.54%; in assay [9], 0.632%.

Turning to `CNC(=O)[C@H]1CCS(=O)(=O)[C@@H]2CN(Cc3ccc(OC)cc3)C[C@H]12`, the Percent Effect in assay [1] is 0.0608%; in assay [2], 2.7%; in assay [3] it was 3.94%; in [4], 2.93%; in the assay on Trypanosoma cruzi, 2.34%; in assay [5], 35.4%. The Percent Effect was -0.592% in assay [6]; 2.35% in the assay filed under Homo sapiens; 82.2% in [7]; 6.1% in assay [8]; 2.99% in assay [9].

Take `COCCC(=O)N1CCN(C)c2ncccc2C1`: the Percent Effect in assay [1] was -4.6%; in assay [2], 2.6%; in [3], 1%; in assay [4], 7.83%; in the assay on Trypanosoma cruzi, -2.06%; in assay [5], -1.38%. In addition, the Percent Effect in assay [6] stood at 3.83%; in the assay filed under Homo sapiens, 2.13%; in assay [7], 5.38%; in assay [8] it was 6.17%; in [9], 2.1%.

For the compound `c1ccc2oc(NC3CCCN(Cc4noc(C5CC5)n4)C3)nc2c1` (stereo not given), the Percent Effect was -1.73% in assay [1]; -5.41% in assay [2]; -1.19% in assay [3]; -0.829% in assay [4]; 4.63% with Trypanosoma cruzi; 3.81% in assay [5]. Also, the Percent Effect in assay [6] is 7.93%; in the assay listed under Homo sapiens it was -1.13%; in assay [7] it was 2.65%; in assay [8] it was 4.88%; in assay [9], 5.42%.

As to `CC(C)NC(=O)NCCCc1cc(N)n(-c2ccccc2)n1`, the Percent Effect was -2.64% in [1]; 5.48% in [2]; -7.43% in [3]; 15.8% in [4]; 5.09% in the assay on Trypanosoma cruzi; -6.82% in [5]. For the same compound, the Percent Effect in [6] was 24.8%; in the assay listed under Homo sapiens, 14.3%; in assay [7], 5.38%; in assay [8], 17.5%; in [9], -8.17%.
